In the library only some 4.8% were active in any assay of this set; here they are far more common.
ssDAF12 agonist: S. stercoralis DAF-12 nuclear receptor activators, primary screen, cell-based, luminescence, HEK293, GRIP1 co-expression, lit1-tk-luc. 1% of 370,000 active. Nuclear hormone receptor DAF-12 (Strongyloides stercoralis). HEK293 ssDAF-12/GRIP1 lit1-tk-luc reporter; % of 3 µM dafachronic acid response. activation, % at 6.8 µM;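 active means activation above the mean over all tested compounds plus 3 SD, cut at about 0.9% in these data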
DAX1 inh-1: DAX1 (NR0B1) inhibitors on StAR promoter, primary screen, cell-based, luminescence, SF-1 (NR5A1), full-length DAX-1 | HEK293T StAR-luciferase reporter, SF-1/DAX-1 repression relief | inhibition, % at 6.8 µM | 1.1% of 370,000 active | AID 652010, 2013;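 active means inhibition above the mean over all tested compounds plus 3 SD, cut at about 3.6% in these data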;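 further: higher inhibition means more luminescence from relief of DAX-1 repression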
SMARCA2 act: SMARCA2 (BRM) function activators, primary screen, cell-based, luminescence, high throughput; MG213 cells, MMTV-luciferase reporter, dexamethasone, overnight; activation, % at 9.1 µM; AID 652017, 2013; 1% of 370,000 active; in the data active means activation above about 7.8%
hcDAF-12 act: H. contortus DAF-12 nuclear receptor activators, primary screen, cell-based, luminescence, HEK293, lit1-tk-luc reporter | 1.4% of 370,000 active | activation, % at 6.8 µM | HEK293 hcDAF-12 lit1-tk-luc reporter; 0% DMSO, 100% Δ7-dafachronic acid | AID 652067, 2013;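 active means activation above the mean of all tested compounds plus 3 SD, cut at about 5.5% in these data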
hgDAF12 agonist: H. glycines DAF-12 receptor agonists, primary screen, cell-based, luminescence, HEK293, GAL4 fusion, UAS-luciferase; HEK293 GAL4-hgDAF12 UAS-luciferase reporter, agonist luminescence; normalized to butyrate control; AID 687014, 2013; 1.8% of 370,000 active; activation, % at 6.8 µM; Nuclear hormone receptor DAF-12 (Heterodera glycines), GAL4 fusion;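 active means activation above a cutoff set at the mean of all screened compounds plus 3 SD, cut at about 10% in these data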
DAX1 inh-2: DAX1 (NR0B1) inhibitors, primary screen, cell-based, HEK293, Gal4-DAX1, luciferase luminescence; HEK293 Gal4-DAX1 luciferase reporter; inhibition, % at 6.75 µM; 0.99% of 340,000 active;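 active means inhibition above the mean over all tested compounds plus 3 SD, cut at about 4.2% in these data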;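 further: inhibition shows as a rise in luminescence from relieved DAX1 repression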
Target sequence (P51843 207-470 limits assumed): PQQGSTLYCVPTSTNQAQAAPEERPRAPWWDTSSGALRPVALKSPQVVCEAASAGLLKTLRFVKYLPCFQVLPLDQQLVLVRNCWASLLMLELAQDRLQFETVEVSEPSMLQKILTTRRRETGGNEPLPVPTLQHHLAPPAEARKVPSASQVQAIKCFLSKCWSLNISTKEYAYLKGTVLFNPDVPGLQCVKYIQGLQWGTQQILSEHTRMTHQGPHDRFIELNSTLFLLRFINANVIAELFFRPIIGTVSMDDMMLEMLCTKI
Of the large screens only hits and unclear results are named; the others gave an inactive call.

CCOC(=O)c1c(CC(C)C)csc1/N=C/C1C(=O)CC(C)(C)CC1=O	DAX1 inh-2 5.5
Cc1cccc(OCC(=O)Nc2nonc2NC(=O)COc2cccc(C)c2)c1	none
Cc1nn(Cc2ccc(Cl)cc2)c(C)c1NC(=O)/C=C/c1cnn(C)c1	none
O=C(NN1C(=O)/C(=C/c2ccc(O)c(O)c2)SC1=S)c1ccccc1	ssDAF12 agonist 1.2
O=C1CCCCCN1Cc1nnc(SCc2nc3ccccc3s2)n1-c1ccccn1	ssDAF12 agonist 1.9, hcDAF-12 act 5.7
COc1ccc(CCNC(=O)[C@H](C)N2C(=O)N3CCc4c([nH]c5ccccc45)[C@@]3(C)C2=O)cc1OC	none
S=C(c1cccs1)N1CCN(c2ccccc2)CC1	DAX1 inh-2 5.7
Cc1cccc(C)c1OCC(=O)Nc1cccc(C(=O)O)c1	DAX1 inh-1 3.8, SMARCA2 act 7.9
C[C@@H]1CN(Cc2nc(-c3cccs3)no2)C[C@H](C)O1	DAX1 inh-2 9.4
CC(C)n1cnc2c(NCc3ccc(S(N)(=O)=O)cc3)nc(NCc3ccc(S(N)(=O)=O)cc3)nc21	none
O=S(=O)(c1cccs1)N1CN(Cc2ccccc2)c2nc3ccccc3nc21	none
COc1cc(C(=O)OC2CC3CCC2(C)C3(C)C)ccc1OC(C)=O (centres undefined)	DAX1 inh-2 4.7
O=S(=O)(c1ccccc1)c1nc(Nc2cccc(O)c2)sc1Cl	none
C=CCn1nc2ccccc2c1OCCO	hcDAF-12 act 6.0
CC(C)(C)C(=O)Nc1nc(-c2ccccc2)ns1	none
Cc1c(C(=O)Nc2ccccc2N2CCN(C)CC2)oc2ccc(F)cc12	ssDAF12 agonist 1.0
CCOc1cc(/C=C2/SC(=S)N(CC(=O)O)C2=O)ccc1OC(=O)c1cccs1	DAX1 inh-2 5.2
COc1cccc(/C=N/NC(=O)CN(C2=NS(=O)(=O)c3ccccc32)c2ccccc2)c1	none
COc1ccc2nc(SC)c(C#N)cc2c1	none
CC(=O)Nc1ccc(S(=O)(=O)NCC(=O)Nc2ccc3c(c2)OCO3)cc1	ssDAF12 agonist 2.1
CCOc1ccc2nc(NC(=O)CN3C(=O)C4CCCCC4C3=O)sc2c1 (centres undefined)	DAX1 inh-1 3.7
O=C(Nc1cccc(C(F)(F)F)c1)c1ccco1	none
CCCNC(=O)N1CCN(c2nc(C(C)C)c3c(c2C#N)CC(C)(C)OC3)CC1	none
CC1(CCc2ccccc2)NC(=O)N(CC(=O)Nc2ccc(OC(F)F)cc2)C1=O (centres undefined)	none
COc1cccc(C=C2SC(=S)NC2=O)c1	none
CCC(=O)NNc1nc2c(F)cc(F)cc2s1	ssDAF12 agonist 1.1
Cc1ccccc1N1CCN(CC(=O)Nc2nccs2)CC1	none
CCCC(=O)Nc1nnc(SCC(=O)Nc2ccc3c(c2)OCO3)s1	none
COCCn1c(=NC(=O)c2ccc(S(=O)(=O)N3CCCc4ccccc43)cc2)sc2cc(S(C)(=O)=O)ccc21	DAX1 inh-2 4.7
CCC1CCCCN1CCCNC(=O)c1ccc(N2CCOCC2)c(NS(=O)(=O)c2ccc(OC)cc2)c1 (centres undefined)	none
O=C(Nc1nccs1)c1ccc2nccnc2c1	DAX1 inh-2 4.6
COc1ccc(CNC(=O)c2noc3c2CCCCC3)cc1	none
COc1ccc2nc(NC(=O)CCNC(=O)c3ccco3)sc2c1	none
COc1ccccc1C(=O)N/N=C(\C)CC(=O)Nc1ccccc1NC(C)=O	none
C#CCOCCOCCOCCNc1nc(N2CCN(C(=O)[C@H](CCCCN)n3cc(CN)nn3)CC2)nc(N2CCN(C(=O)[C@H](CCCCN)n3cc([C@@H](N)CC(N)=O)nn3)CC2)n1	none
O=C(Cn1ccc([N+](=O)[O-])n1)NCC1CCCO1 (centres undefined)	none
Cc1csc2nc(CCNS(=O)(=O)c3cccs3)cn12	hgDAF12 agonist 13
O=C(CSc1nnc(-c2ccccc2F)o1)NC1CC1	none
CC1=C(C(=O)Nc2ccc(C)cc2C)C(c2ccc(Cl)cc2)n2nc(C(=O)OC(C)C)nc2N1 (centres undefined)	DAX1 inh-2 4.4
Cc1ccc(-c2nc3c(C)cc(Br)cn3c2Cc2ccsc2)cc1	hgDAF12 agonist 11 (no result: DAX1 inh-2)
O=C(COC(=O)Cc1ccc(Cl)cc1Cl)NCc1ccccc1	none
